An excerpt weighted towards active compounds, which were near 1.6% of everything screened.
PriA SSB inh = inhibitors of Klebsiella pneumoniae PriA binding to SSB C-terminal tail, primary screen, biochemical, AlphaScreen | inhibition, % at 33 µM | 0.6% of 430,000 active | AlphaScreen SSBct-PriA binding, biotinylated peptide | AID 1272365, 2023; in the data active = inhibition mostly above about 37%, no sharp cut-off; inactive = mostly below about 20%
PfHsp40 rescue = rescue of yeast from PfHsp40 toxicity, primary screen, S. cerevisiae, ATP luminescence; 0.68% of 340,000 active; S. cerevisiae expressing PfHsp40, growth rescue; growth rescue, % at 12.5 µM; in the data active = growth rescue above about 28%, passing the limit was not always enough;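 also: yeast W303a lacking pdr1 and pdr3 grown in galactose medium; growth measured after three days at 30 °C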
PrP 5UTR inh = inhibition of PrP 5' UTR reporter expression. cell-based PrP 5' UTR mRNA reporter, plate reader. inhibition, % (no concentration beside the values). 0.35% of 340,000 active. AID 488862, 2010; in the data active = inhibition above about 52%
Vc quorum ag = inducers of Vibrio cholerae quorum light production without autoinducers, primary screen, BH1578 luxS cqsA deficient, single point; AID 588436, 2011; activation, % at 18.7 µM; V. cholerae BH1578 lux reporter, luminescence, 6 h; 0.16% of 350,000 active; in the data active = activation mostly above about 9.7%, no sharp cut-off
3CLpro inhibitor = SARS-CoV 3CLpro protease inhibitors, primary screen, biochemical, quenched FRET. Replicase polyprotein 1ab (Severe acute respiratory syndrome coronavirus), P0C6X7. recombinant SARS-CoV 3CLpro, quenched FRET peptide cleavage. inhibition, % at 6 µM. 0.14% of 290,000 active; in the data active = inhibition above about 12%
PrPC TRFRET = inhibitors of human cell surface prion protein PrPC, primary screen, cell-based, TR-FRET; Major prion protein (Homo sapiens), P04156; TR-FRET read-out; inhibition, % at 13.8 µM; 0.43% of 370,000 active; AID 720596, 2013; in the data active = inhibition above about 24%
PrP 5UTR single = prion 5' UTR mRNA inhibition, cherry-pick retest; shares compounds with PrP 5UTR inh; inhibition, % at 2.5 µM; 48% of 1,100 active; cell-based prion protein 5' UTR reporter, plate reader; AID 504592, 2011; in the data active = inhibition above about 54%
Large screens that a line does not name were inactive (follow-up assays come after a bar, where shown).

CCOC(=O)Cc1csc(NN=Cc2ccccc2)n1	none (no result: PfHsp40 rescue, PrP 5UTR inh, Vc quorum ag, 3CLpro inhibitor, PrPC TRFRET)
C[C@H]1CCc2sc(NC(=O)c3cccs3)c(C(N)=O)c2C1	none (no result: PfHsp40 rescue, PrP 5UTR inh, Vc quorum ag, 3CLpro inhibitor, PrPC TRFRET)
CC(=O)OC1CC(OC2C(O)CC(OC3C(O)CC(OC4CCC5(C)C(CCC6C5CCC5(C)C(C7=CC(=O)OC7)CCC65O)C4)OC3C)OC2C)OC(C)C1OC1OC(CO)C(O)C(O)C1O (stereo unspecified)	PrP 5UTR inh 96 (no result: 3CLpro inhibitor) | PrP 5UTR single 90
CNc1nn(CC(=O)Nc2ccc(C)c(Cl)c2)c(N)c1-c1nc(-c2ccccc2C)no1	none (no result: PfHsp40 rescue, PrP 5UTR inh, Vc quorum ag, 3CLpro inhibitor, PrPC TRFRET)
O=S(=O)(Cc1cc(-c2ccccc2)no1)c1ccccc1	PrP 5UTR inh 51 | PrP 5UTR single inactive
C/C(=N\Nc1nc(N2CCCCC2)nc(N2CCOCC2)n1)c1ccccc1O	PrP 5UTR inh 81 (no result: PriA SSB inh) | PrP 5UTR single inactive
CCOc1cc(/C=C/C(=O)c2ccc3c(c2)OCCO3)ccc1OCC(=O)N(C)C	PrP 5UTR inh 60 | PrP 5UTR single inactive
Cc1ccc2nc3c(c(C(=O)O)c2c1)CCC3	none
CCN1C/C(=C/c2cccc([N+](=O)[O-])c2)C(=O)/C(=C/c2cccc([N+](=O)[O-])c2)C1	PrP 5UTR inh 66 | PrP 5UTR single 61
CCc1noc(C)c1C(=O)N(C)CC(=O)Nc1cccc(OC)c1	PrP 5UTR inh 89 (no result: 3CLpro inhibitor) | PrP 5UTR single inactive
CCOC(=O)C1(Cc2ccccc2)CCCN(Cc2ccc(OCC)c(CO)c2)C1 (stereo unspecified)	PrP 5UTR inh 52 | PrP 5UTR single inactive
O=C(c1cc([N+](=O)[O-])ccc1N1CCOCC1)N1CCN(c2ccccc2)CC1	PrP 5UTR inh 81 (no result: PriA SSB inh) | PrP 5UTR single 92
O=[N+]([O-])c1cc([N+](=O)[O-])c(Oc2cccc3c2CCCC3)cc1NN1CCCCC1	none (no result: 3CLpro inhibitor)
COC1=C(C)C(=O)C2=C(C1=O)C1C3CC4=C(C(=O)C(OC)=C(C)C4=O)C(CNC(=O)C(C)=O)N3C(C#N)C(C2)N1C (stereo unspecified)	PrP 5UTR inh 94 (no result: 3CLpro inhibitor) | PrP 5UTR single 97
CN(C)C(CN)c1ccco1 (stereo unspecified)	none (no result: PfHsp40 rescue, PrP 5UTR inh, Vc quorum ag, 3CLpro inhibitor, PrPC TRFRET)
O=C(c1ccc(Br)cc1)c1cc([N+](=O)[O-])ccc1N1CCCCC1	PrP 5UTR inh 58 | PrP 5UTR single 94
CSc1ccc(COC(=O)c2cc([N+](=O)[O-])ccc2N2CCOCC2)cc1	PrP 5UTR inh 72 (no result: 3CLpro inhibitor) | PrP 5UTR single 89
CCOc1ccc(-n2ccnc(SCC(=O)Nc3ccc(F)cc3F)c2=O)cc1	none (no result: PfHsp40 rescue, PrP 5UTR inh, Vc quorum ag, 3CLpro inhibitor, PrPC TRFRET)
S=C(NCCc1ccccc1)Nc1ccccc1Cl	none
O=C(NCCn1ccc(-c2cccs2)n1)C1CC=CCC1 (stereo unspecified)	none (no result: PfHsp40 rescue, PrP 5UTR inh, Vc quorum ag, 3CLpro inhibitor, PrPC TRFRET)
Cc1ccc2nc(-c3ccccc3)cn2c1	PrP 5UTR inh 87 | PrP 5UTR single 85
COc1ccccc1NC(=O)CSc1ncnc2ccccc12	none (no result: PfHsp40 rescue, PrP 5UTR inh, Vc quorum ag, 3CLpro inhibitor, PrPC TRFRET)
COc1cc(C2c3cc4c(cc3C(OC3OC5COC(c6cccs6)OC5C(O)C3O)C3COC(=O)C23)OCO4)cc(OC)c1O (stereo unspecified)	PrP 5UTR inh 71 | PrP 5UTR single 61
O=C(O)Cc1sc(Nc2ccccc2)nc1-c1ccc(Cl)cc1	PrP 5UTR inh 57 | PrP 5UTR single inactive
CCN1CCCc2cc(CN(CCN3CCOCC3)C(=S)Nc3ccc(C)cc3)ccc21	none
Cc1nn(C)c(C)c1/C=N/NC(=O)C(C)(C)Oc1ccc(Cl)cc1	none (no result: PriA SSB inh, PrPC TRFRET)
COc1ccc(-n2c(Cc3cc(=O)[nH]c(=O)[nH]3)nnc2SCC(=O)NC2CCCC2)cc1	PrP 5UTR inh 61 | PrP 5UTR single inactive
CC(C)C[C@@H](CN1CCC[C@@H]1CN1C(=O)C(=O)NC[C@@H]1Cc1ccccc1)N1C[C@H](Cc2ccc(O)cc2)N(CC2CCCCC2)C(=O)C1=O	none (no result: 3CLpro inhibitor)
Cc1nn(C(C)(C)C)c(C)c1/C=N/OC(=O)Nc1ccc(Cl)cc1	PrP 5UTR inh 94 | PrP 5UTR single 93
Cc1nc(C)n(C(C)CNC(=O)c2ccco2)n1 (stereo unspecified)	PrP 5UTR inh 61 | PrP 5UTR single inactive
COc1ccc2cc(C(=O)NCCn3nc(-c4ccccn4)n(C)c3=O)[nH]c2c1	none (no result: PfHsp40 rescue, PrP 5UTR inh, Vc quorum ag, 3CLpro inhibitor, PrPC TRFRET)
CN(C)CCN1C(=O)c2cccc3cc([N+](=O)[O-])cc(c23)C1=O	PrP 5UTR inh 66 (no result: 3CLpro inhibitor) | PrP 5UTR single 84
Nc1ccc2nc(-c3cccnc3)[nH]c2c1	none
Cc1ccc(C(=O)c2cc([N+](=O)[O-])ccc2N2CCOCC2)c(C)c1	PrP 5UTR inh 75 | PrP 5UTR single 86
CS(=O)(=O)c1ccc(C(=O)NNC(=O)c2cc(-c3ccccc3)n[nH]2)cc1	none (no result: 3CLpro inhibitor)
Cc1nc(-c2ccccc2F)sc1CNC(=O)c1cc2ccccc2o1	none (no result: PfHsp40 rescue, PrP 5UTR inh, Vc quorum ag, 3CLpro inhibitor, PrPC TRFRET)
O=C(CSc1cn(CCNC(=O)c2ccc3ccccc3c2)c2ccccc12)NCc1ccco1	PrP 5UTR inh 58 | PrP 5UTR single inactive
COc1ccc(OC)c(Nc2nn3c(=O)c4cc(C)ccc4nc3s2)c1	none (no result: PfHsp40 rescue, PrP 5UTR inh, Vc quorum ag, 3CLpro inhibitor, PrPC TRFRET)
O=C(Cc1ccccc1Cl)NCCn1ccnc1-c1ncccn1	none (no result: PfHsp40 rescue, PrP 5UTR inh, Vc quorum ag, 3CLpro inhibitor, PrPC TRFRET)
COc1ccc2nc(-c3ccccn3)[nH]c2c1	none
CCOC(=O)Cc1csc(N/N=C/c2ccc(Cl)cc2)n1	PrP 5UTR inh 66 | PrP 5UTR single inactive
COc1ccc(/C=N/N=C2NC(=O)C(CC(=O)O)S2)cc1OCc1ccc(Cl)cc1Cl (stereo unspecified)	none (no result: PfHsp40 rescue, PrP 5UTR inh, Vc quorum ag, 3CLpro inhibitor, PrPC TRFRET)
Oc1ccc(CCc2c(F)cccc2F)c2cccnc12	none (no result: PriA SSB inh, PfHsp40 rescue, PrP 5UTR inh, Vc quorum ag, 3CLpro inhibitor)

From PubChem
